Data reported in PubChem BioAssay (NCATS).
Results filed as inconclusive are left out. A number with no mark means an inactive call. The source made the active and inactive calls. The call rests on the fitted dose curve; in most records, active means well fitted cell-killing curve with a large enough effect; inconclusive means small, poorly fitted or top-dose-only effect, or effect the other way; inactive means no such curve, though single readings can be large or run the other way.

assay: Quantitative High-Throughput drug screen in 47 multiple myeloma cell lines against the NCATS MIPE library collection: XG6_PLB cell viability assay (AID 1919865); conditions: XG6 myeloma viability, CellTiter-Glo ATP luminescence, 48 h; series mostly up to 45.8 µM; viability (% of control): at the top concentration; further: nearly all actives have a fitted effect of over 40% in size
Source text: PI: Beverly A. Mock Ph.D.
Laboratory of Cancer Biology and Genetics,
Center for Cancer Research, National Cancer Institute,
National Institute of Health, Bethesda, Maryland
Drug resistance and disease progression are common in multiple myeloma (MM) patients, underscoring the need for new therapeutic combinations. […] We hypothesized that effective combinations would reduce MYC expression and enhance p16 activity. […] These preclinical data identify potentially useful drug combinations for evaluation in drug-resistant MM and reveal potential mechanisms of combined drug sensitivity.
Described herein is the primary MIPE qHTS used to cherrypick compounds. Validated compounds were then further tested for potential synergistic activiy.
[1] Peat TJ, Gaikwad SM, Dubois W, Gyabaah-Kessie N, Zhang S, Gorjifard S, Phyo Z, Andres M, Hughitt VK, Simpson RM, Miller MA, Girvin AT, Taylor A, Williams D, D'Antonio N, Zhang Y, Rajagopalan A, Flietner E, Wilson K, Zhang X, Shinn P, Klumpp-Thomas C, McKnight C, Itkin Z, Chen L, Kazandijian D, Zhang J, Michalowski AM, Simmons JK, Keats J, Thomas CJ, Mock BA. Drug combinations identified by high-throughput screening promote cell cycle transition and upregulate Smad pathways in myeloma. Cancer Lett. 2023 Aug 1;568:216284. doi: 10.1016/j.canlet.2023.216284. Epub 2023 Jun 24. PMID: 37356470; PMCID: PMC10408729.
SEQUENCE No. (e.g., 1, 2, 3, etc.); […] (e.g., Cells, Incubation, Reagent, etc.); VALUE and DESCRIPTION.
1; Cells; 5 uL; white, solid bottom 1536-well Greiner assay plate.
2; Compounds; 23 nL; Kalypsis pin tool (Wako USA) equipped with a 1536-well pin head to transfer to the assay plates.
3; Incubation; 48 hours; 37C incubation.
4; Reagent;5uL; CellTiter Glo (Promega).
5; Detector; 425V; Luminescence; Viewlux PerkinElmer.
NOTES (numbers refer to Sequence numbers above)
1. The cell-based screening methods employed in this study were like those previously published. Briefly, the corresponding myeloma cell lines were screened in 1,536-well plates with 500 cells, 5-uL per well for inhibition of cell viability (assessed by measuring ATP levels with CellTiterGlo).
2. NCATS MIPE 4.0 library of approved and investigational drugs were added using the Kalypsis pin tool. Wells treated with DMSO only for 100% viability and media only for 0% viability were used as controls.
3. The assay plates were covered and incubated for 48 hours in a 37C, 5% CO2 incubator with controlled humidity.
4. After 48 hours, CellTilter-GloTM luminescent substrate mix (Promega) reagent was added to the assay plate and plates we incubated for 5 min at room temperature.
5. Signal was measured as median relative luminescence units on a ViewLux (PerkinElmer) multiplate reader.
[1] Heske CM, Davis MI, Baumgart JT, Wilson K, Gormally MV, Chen L, Zhang X, Ceribelli M, Duveau DY, Guha R, Ferrer M, Arnaldez FI, Ji J, Tran HL, Zhang Y, Mendoza A, Helman LJ, Thomas CJ. Matrix Screen Identifies Synergistic Combination of PARP Inhibitors and Nicotinamide Phosphoribosyltransferase (NAMPT) Inhibitors in Ewing Sarcoma. Clin Cancer Res. 2017 Dec 1;23(23):7301-7311. doi: 10.1158/1078-0432.CCR-17-1121. Epub 2017 Sep 12. PMID: 28899971; PMCID: PMC6636827.
Potency means the concentration at half of the fitted maximal effect.

First: CC(C)C[C@H](CN)CC(=O)O
Second: CC(C)c1cccc(C(C)C)c1O
The “viability (% of control)” value of the first is higher: 127% for the first, 126% for the second.

Compared with `O=P1(N(CCCl)CCCl)NCCCO1` (stereo unspecified), `C[C@]12CC[C@@H]3c4ccc(OC(=O)N(CCCl)CCCl)cc4CC[C@H]3[C@@H]1CC[C@@H]2OP(=O)(O)O` is lower in “viability (% of control)” value: 107% for the first, 103% for the second.

Compared with `C[C@]12CC[C@H]3[C@@H](CC[C@@]45O[C@H]4C(O)=C(C#N)C[C@]35C)[C@H]1CC[C@H]2O`, `CN1C(=O)COc2c(C(=O)NC3CN4CCC3CC4)cc(Cl)cc21` (stereo unspecified) is higher in “viability (% of control)” value: 107% for the first, 116% for the second.

Going from `CC(NC(C)(C)C)C(=O)c1cccc(Cl)c1` (stereo unspecified) to `CCC1(c2ccc(N)cc2)CCC(=O)NC1=O` (stereo unspecified), the “viability (% of control)” value rises from 108% to 113%.

For `CN1C(=O)CCS(=O)(=O)C1c1ccc(Cl)cc1` (stereo unspecified), the Potency was 18.7 µM (active).
In the case of `C[C@](O)(CS(=O)(=O)c1ccc(F)cc1)C(=O)Nc1ccc(C#N)c(C(F)(F)F)c1`, the Potency is reported as 0.148 µM (active).
For `O=C(O)CCCc1ccc(N(CCCl)CCCl)cc1`, the Potency was 11.8 µM (active).
